Results filed as inconclusive are left out. Entries that show only a call come without a potency. The source made the active and inactive calls. Calls follow the shape of the dose curve; as a rule, active = well fitted cell-killing curve with a large enough effect; inconclusive = small, poorly fitted or top-dose-only effect, or effect the other way; inactive = flat fitted curve, though single readings scatter.

This experiment relates to Es-2. Put plainly: Primary qHTS to identify gynecologic anti-cancer compounds using libraries of approved drugs and bioactive compounds (AID 1345084). Also: nearly all actives have a fitted effect of over 55% in size. The settings on record: Gynecologic cancer cell panel viability, ATPlite luminescence, 48 h; series mostly up to 57.5 µM. Put shortly: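 Luminescence from the ATPlite ATP-monitoring reagent indicates viable cell number; lower signal means cytotoxicity. Cells received compound 16 h after seeding and were exposed for 48 h across five concentrations.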
As for `O=c1[nH]c(=O)n([C@H]2CCCO2)cc1F`, the Potency result is “inactive”. As for `COC(=O)CCc1ccc(OCC(O)CNC(C)C)cc1` (stereo not given), the entry is “inactive”.

In the case of `Cc1cc2c(cc1CC(=O)c1sccc1S(=O)(=O)Nc1onc(C)c1Cl)OCO2`, the Potency result was “inactive”. Under `CC(C)(C)NC(=O)[C@@H]1CN(Cc2cccnc2)CCN1C[C@@H](O)C[C@@H](Cc1ccccc1)C(=O)N[C@H]1c2ccccc2C[C@H]1O` stands “inactive”; under `CCCCS(=O)(=O)N[C@@H](Cc1ccc(OCCCCC2CCNCC2)cc1)C(=O)O`, “inactive”; under `Cc1onc(-c2c(Cl)cccc2Cl)c1C(=O)N[C@@H]1C(=O)N2[C@@H]1SC(C)(C)[C@@H]2C(=O)O`, “inactive”. Under `CN1CCN(C(c2ccccc2)c2ccccc2)CC1` stands “inactive”; under `O=C(O)CNC(=O)c1ccccc1`, “inactive”. Under `COC(=O)[C@@H]1CC2=CC(=O)CC[C@]2(C)[C@@]23O[C@@H]2C[C@@]2(C)[C@@H](CC[C@@]24CCC(=O)O4)[C@H]13` stands “inactive”; under `NC(CS)C(=O)O` (stereo not given), “inactive”; under `CN(C)CCOc1ccccc1Cc1ccccc1`, “inactive”. Consider `CCOC(=O)OC(C)OC1=C(C(=O)Nc2ccccn2)N(C)S(=O)(=O)c2ccccc21` (stereo not given), for which the Potency entry was “inactive”. As for `N[C@H](Cc1c[nH]c2ccccc12)C(=O)O`, the Potency result is “inactive”. As for `C[C@H](O)C(=O)Nc1c(I)c(C(=O)NC(CO)CO)c(I)c(C(=O)NC(CO)CO)c1I`, the entry is “inactive”; as for `CC(C)COC(=O)c1ccc(N)cc1`, “inactive”; as for `Cc1ccc(C(=O)C(C)CN2CCCCC2)cc1` (stereo not given), “inactive”. As for `CC1(C)O[C@@H]2[C@@H](CO[C@@]3(COS(N)(=O)=O)OC(C)(C)O[C@@H]23)O1`, the entry is “inactive”; as for `CCN(CCCCOC(=O)c1ccc(OC)c(OC)c1)C(C)Cc1ccc(OC)cc1` (stereo not given), “inactive”; as for `CN=C(NC#N)Nc1ccc(C2=NNC(=O)CC2C)cc1` (stereo not given), “inactive”. Under `Cc1nc2n(c(=O)c1CCN1CCC(c3noc4cc(F)ccc34)CC1)CCC[C@H]2O` stands “inactive”.
